Mito fusion act: qHTS Assay for Small Molecule Inhibitors of Mitochondrial Division or Activators of Mitochondrial Fusion; 320,000 compounds, 0.23% hits; Potency, µM (series often up to 46.1 µM), for the others: at the highest dose growth rescue (activation), most hits filed as activators; AID 485298, 2010; S. cerevisiae fusion-defective mutant growth rescue, CellTiterGlo 48 h; further: % of control where 0% means no effect; nearly all actives have a fitted effect of over 45% in size
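Luminescent cell viability in 1536-well qHTS format served as the measure of rescued growth in ts fusion-mutant S. cerevisiae cultured on non-fermentable YPEG for 48 hours at 37C.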
FUS suppressor: qHTS for Suppressors of FUS Proteinopathy: Primary screen using FUS-linked yeast assay | 390,000 compounds, 0.24% hits | AID 1347120, 2019 | S. cerevisiae FUS-expressing, growth rescue, OD600, 24 h | Potency, µM (highest dose often 76.6 µM), most hits filed as activators;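 further: plate controls were DMSO vehicle for no effect and reference control for full effect; nearly all actives have a fitted effect of over 55% in size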
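Cultures pregrown in 2.5% raffinose medium are shifted to minimal medium containing 2% galactose to express toxic FUS. Compounds are tested at several concentrations. After 24hr at 30C, growth is quantified at 600 nm absorbance.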
gsp ag: qHTS for Agonist of gsp, the Etiologic Mutation Responsible for Fibrous Dysplasia/McCune-Albright Syndrome: qHTS; gsp mutant cells, cAMP HTRF, 30 min; AID 624287, 2012; Potency, µM (titrated, usually from 76.9 µM), for the others: top-dose activation (cAMP increase), usual class: activators; 340,000 compounds, 0.13% hits; active means well fitted activation curve with a large enough effect; inconclusive means small, poorly fitted or top-dose-only effect, or another doubt; inactive means no such curve, though single readings can be large or run the other way; cell line not stated here;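 further: phosphodiesterase inhibitor Ro 20-1724 added with compounds to block cAMP breakdown; nearly all actives have a fitted effect of over 60% in size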
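Cells stably selected in G418 were plated at 2000/well, grown 16-24 hr, then given compounds in DMSO with the PDE inhibitor […] (300 uM solution added) for 30 min at 37C; cAMP was read by HTRF.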
ALOX12 inh: Primary qHTS assay for inhibitors of human arachidonate 12S-lipoxygenase (ALOX12): Round 2; Potency, µM (top dose mostly 108 µM), for inactives: at the top dose activity change, negative = inhibition, most hits filed as inhibitors; Polyunsaturated fatty acid lipoxygenase ALOX12 (Homo sapiens), P18054; 580,000 compounds, 1.1% hits; purified 12hLO, xylenol orange hydroperoxide absorbance; further: on the % scale 0 is the no-effect control and ±100 the full control effect
Target sequence (P18054 whole entry, looked up): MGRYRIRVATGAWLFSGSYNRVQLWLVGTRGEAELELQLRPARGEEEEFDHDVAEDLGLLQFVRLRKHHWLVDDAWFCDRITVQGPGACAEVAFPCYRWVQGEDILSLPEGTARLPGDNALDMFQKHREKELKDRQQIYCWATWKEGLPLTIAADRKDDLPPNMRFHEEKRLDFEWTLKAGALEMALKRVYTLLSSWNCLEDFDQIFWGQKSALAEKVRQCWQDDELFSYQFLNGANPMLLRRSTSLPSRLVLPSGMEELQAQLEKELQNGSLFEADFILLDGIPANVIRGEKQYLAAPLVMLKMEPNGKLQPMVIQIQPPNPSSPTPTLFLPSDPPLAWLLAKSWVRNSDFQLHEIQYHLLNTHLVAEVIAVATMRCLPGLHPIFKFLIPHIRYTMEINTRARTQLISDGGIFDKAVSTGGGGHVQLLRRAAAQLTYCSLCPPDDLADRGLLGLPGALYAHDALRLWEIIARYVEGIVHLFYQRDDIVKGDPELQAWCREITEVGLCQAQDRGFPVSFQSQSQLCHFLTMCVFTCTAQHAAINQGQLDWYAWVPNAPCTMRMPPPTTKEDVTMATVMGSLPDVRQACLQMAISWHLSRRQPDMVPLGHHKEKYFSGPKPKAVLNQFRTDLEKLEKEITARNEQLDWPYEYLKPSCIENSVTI
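Hydroperoxide product was detected by ferrous iron/xylenol orange as the 573 to 405 nm absorbance ratio. Arachidonic acid at 40 uM (final) was turned over for 30 min at room temperature by 150 nM human 12hLO, pH 7.0 Hepes buffer, after 15 min compound preincubation.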
gsp antagonist: qHTS for Antagonists of gsp, the Etiologic Mutation Responsible for Fibrous Dysplasia/McCune-Albright Syndrome: qHTS | gsp-mutant cells, cAMP HTRF, 30 min | Potency, µM (series often up to 76.9 µM), for inactives: top-dose activity change, negative = inhibition, hits mostly inhibitors | 340,000 compounds, 0.4% hits | AID 624288, 2012; calls by dose curve; cell line not stated here;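 further: intracellular cAMP measured with PDE inhibitor Ro 20-1724 present during compound exposure; on the % scale 0 is the no-effect control and ±100 the full control effect; nearly all actives have a fitted effect of over 65% in size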
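Cells in G418 medium, seeded 16-24 h, 37C; buffer exchange to DPBS + 1 mM CaCl2, 0.5 mM MgCl2, 0.05% BSA; cpds in DMSO + […] (300 uM stock), 30 min 37C; HTRF cAMP detection.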
An asterisk follows results filed as active; i = inactive; ? = inconclusive; nt = not tested or not shown; ! = repeats disagree; [ ] = another dose, or the depositor's remark. The list is not random: actives were taken first. Their share in the collection is about 1.6%. Unless noted, the call rests on the fitted dose curve; in most records, active means well fitted curve in the direction sought with a large enough effect; inconclusive means small, poorly fitted or top-dose-only effect, or another doubt; inactive means no such curve, though single readings can be large; an effect the other way counts as inactive or inconclusive. Potency means the concentration at half of the fitted maximal effect.

SMILES | Mito fusion act | FUS suppressor | gsp ag | ALOX12 inh | gsp antagonist
COC(=O)[C@]12CCCCC=C1N(CCc1ccc(OC)c(OC)c1)C(=O)[C@H](CC(=O)NCCCCc1ccccc1)C2 | nt | 8.91µM* | nt | -19.7% | nt
COc1ccc(-n2nc(C3CCN(C(=O)c4ccccc4)CC3)[nH]c2=O)cc1 | nt | nt | nt | 29.1% | nt
O=C(NCC(c1ccco1)N1CCc2ccccc2C1)c1cccc(Br)c1 (configuration not stated) | ? | i | 5.4%[15.4 µM] | ? | -26.2%
Cc1nn(-c2cccc(Cl)c2)c2nc(-c3ccco3)cc(C(=O)O)c12 | 0.4% | nt | 2.2% | 39.8µM* | ?
O=C(O)c1ccc(Cl)c(NC(=S)NC(=O)c2cccc(COc3ccccc3)c2)c1 | 7.6% | i | -6.8%[15.4 µM] | -17.8% | -8.2%
O=C(N/N=C/c1cccc2ccccc12)c1cccnc1 | -9.3% | i | -0.1% | 11.2µM* | -7.6%
CCc1ccccc1NC(=S)/N=C(\N)Nc1nc(C)c2cc(C)ccc2n1 | 3.3% | nt | -1.3% | 35.5µM* | -1.6%
O=C(Nc1ccc(OCc2cccc(F)c2)c(Cl)c1)c1ccncc1 | nt | nt | nt | 11.7% | nt
O=C(Cc1n[nH]c(=O)c2ccccc12)NCC(=O)N1CCN(c2ccccc2)CC1 | nt | nt | nt | 11.2µM* | nt
CSc1ccc(C2C(C(=O)c3ccco3)=C(O)C(=O)N2c2nnc(SC)s2)cc1 (configuration not stated) | -0.6% | ? | ? | 39.8µM* | -4.8%
COc1ccc(S(=O)(=O)NC[C@H]2O[C@@H](CO)[C@@H](O)[C@H]2N2CCN(c3ccccn3)CC2)cc1 | nt | nt | nt | -0.3% | nt
N#Cc1c(Nc2ccccc2)ccnc1NCc1ccccc1 | nt | nt | nt | 8.1% | nt
COc1ccc2c(c1)oc(=O)c1ccccc12 | 11.2% | i | -46.8% | -15.6% | 0.1%
CCN=c1scc(C)n1/N=C/c1cc(Br)c(O)c(Br)c1 | 24.6% | i | 7.9%[15.4 µM] | 25.1µM* | nt
COC(=O)[C@]12C[C@H](CC(=O)NCc3cccc(C(F)(F)F)c3)C(=O)N(Cc3ccccc3)C1=C[C@H](C1CCCC1)O[C@@H]2C | nt | nt | nt | -11.3% | nt
CCCCNC(=O)c1sc(=S)n2c1[nH]c(=O)c1ccccc12 | -21.2% | i | 18.6% | ? | 25.1µM*
O=C(Nc1ccccc1C(=O)Nc1ccccc1C(=O)O)c1ccccc1 | 7.5% | i | 9.5%[15.4 µM] | ? | ?
CC(C)=CC(=O)NC12CC3CC(CC(C3)C1)C2 | nt | nt | nt | -24.8% | nt
C[S+](=O)([O-])N1CC2(CCN(Cc3ccc(Cl)cc3)C2)Cc2ccccc21 (configuration not stated) | nt | nt | nt | 44.7µM* | nt
CCOc1ccc(-c2nc(CSCC(=O)N3CCN(c4cccc(C(F)(F)F)c4)CC3)c(C)o2)cc1 | 1.1% | 22.4µM* | nt | -25.5% | nt
N#Cc1cc2c([nH]c1=S)CCCC2 | 14.9% | i | 22.7% | 14.1µM* | 8.3%
O=C(NCc1cccnc1)C(=O)c1cn(CC(=O)N2CCOCC2)c2ccccc12 | nt | nt | nt | 32.4% | nt
O=C(O)CCCC(=O)N1CCN(c2nc(-c3ccccc3)c3cc(Br)ccc3n2)CC1 | nt | nt | nt | -8.3% | nt
C=CCC1(CO)CCCN(Cc2cc(C3CCCCC3)no2)C1 (configuration not stated) | nt | nt | nt | 12.9% | nt
O=C1N(C2CCN(C3CCC3)CC2)C(c2ccncc2)C12CCCCC2 (configuration not stated) | nt | nt | nt | 14.5% | nt
SMILES | Mito fusion act | FUS suppressor | gsp ag | ALOX12 inh | gsp antagonist
COc1ccc(-c2onc3ccc(C(=O)/C=C/N(C)C)cc23)cc1 | -6.2% | ? | -4.7% | 35.5µM* | -17.0%
COc1cc(/C=C(\CC(=O)O)c2nc3ccccc3s2)cc(OC)c1O | -3.9% | i | 2.8%[15.4 µM] | 35.5µM* | -23.3%
O=C(Cn1nc(-c2ccccc2)c2c(c1=O)CCCC2)Nc1ccc(F)c(Cl)c1 | nt | 10µM* | nt | -17.2% | nt
O=C1c2ccccc2C(=O)c2c(O)ccc(O)c21 | nt | nt | nt | -6.7% | nt
CSc1cccc(NC(=S)NN/C(=N/S(=O)(=O)c2ccccc2)N2CCCC2)c1 | nt | nt | nt | 44.7µM* | nt
NC(=O)[C@H]1C[C@@H](O)[C@H](O)[C@H]2[C@@H]1SC(=Nc1ccc(Cl)cc1)N2CC1CCCCC1 | nt | nt | nt | 28.2µM* | nt
CCS(=O)(=O)Nc1ccc(C2=NN(C(=O)c3ccccc3)C(c3cccs3)C2)cc1 (configuration not stated) | 13.3% | i | 5.6% | -0.3% | 28.2µM*
Nc1nc(N2CCCCC2)nc2c1C(C(=O)Nc1ccc(Cl)cc1)CC(=O)N2 (configuration not stated) | nt | nt | nt | -18.4% | nt
CCOc1cc(NC(=S)Nc2ccccc2OC)c(OCC)cc1NC(=O)c1ccccc1C | -20.5% | ? | 8.5% | 44.7µM* | -26.4%
O=C(CN1CCN(Cc2ccc3c(c2)OCO3)CC1)N1c2ccccc2Sc2ccccc21 | nt | nt | nt | 0.794µM* | nt
O=C1[C@H]2[C@@H](c3ccccc3)N[C@]3(CCCN(Cc4ccc(Cl)cc4)C3=O)[C@H]2C(=O)N1Cc1ccccc1 | nt | i | ? | 7.94µM* | nt
CCN1C(=O)C2(CCN(S(=O)(=O)CC)CC2)c2ccccc21 | nt | nt | nt | -1.0% | nt
Cn1c(=O)c(Oc2ccc(Cl)cc2)c(O)c2ccccc21 | 10µM* | i | 18.5% | -5.0% | -17.5%
C/C(=N\NC(=S)NCCc1ccccc1)c1ccc(C#N)cc1 | 4.3% | i | -47.5% | 0.0% | -2.6%
O=C(CN1CCN(C(=O)c2ccc(-c3nc4ccccc4s3)o2)CC1)Nc1ccc(F)cc1 | 5.3% | i | -51.2% | 191.9% | 44.7µM*
CC(C)Nc1ncnc2c1CN(C1CCCNC1)C(=O)CN2C (configuration not stated) | nt | nt | nt | 3.98µM* | nt
COCCNc1oc(COc2ccccc2F)nc1C#N | nt | nt | nt | 12.5% | nt
CCN(C(=O)c1cccs1)C1CC1 | nt | nt | nt | -16.1% | nt
CCOC(CCNC(=O)CCC(=O)Nc1ccc2nc(N3CCN(C)CC3)cc(C)c2c1)OCC | 1.3% | i | -2.9% | 411.8% | 6.1%
O=C(O)Cn1ccc2cc(OCCc3cccc(-c4ccc(Cl)cc4)c3)cnc21 | nt | nt | nt | 44.7µM* | nt
Cc1oc(-c2ccc(C(=O)NCCCN3CCOCC3)cc2)nc1CSc1ccccc1 | nt | nt | nt | 2.3% | nt
Cc1c(Cl)cccc1NC(=S)NCC1(N(C)C)CCCCC1 | nt | nt | nt | -1.2% | nt
COc1cc(C(C)=O)ccc1OCC(O)CN1CCN(c2ccc(C)cc2C)CC1 (configuration not stated) | -1.4% | i | -3.7%[15.4 µM] | -2.4% | -2.2%
COC(=O)[C@]12CCCCC=C1N(CCc1ccc(OC)c(OC)c1)C(=O)[C@H](CC(=O)NCc1cccc(C(F)(F)F)c1)C2 | nt | 4.47µM* | nt | 3.1% | nt
C=CCOc1ccccc1NC(=O)c1cccc(C)c1 | nt | nt | nt | 5.9% | nt

High-throughput results as filed in PubChem BioAssay.
